Most compounds without a hit are left out; they make up all but 2.2% or so of the library.
Statin myotox sup – suppression of simvastatin myotoxicity; hit rate 0.78% among 330,000; AID 602340; C2C12 myotubes + simvastatin, ATP luminescence, 48 h; scaled: DMSO 0, geranylgeraniol control 100; rescue of ATP level, % at 7.49 µM;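 active means mean ATP rescue above about 67%, or every replicate alone reaching that limit, limit read from the data, passing the limit was not always enough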;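 further: myotubes were challenged with 10 µM simvastatin during compound exposure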
PvdQ acylase – P. aeruginosa PvdQ acylase inhibition. AID 488965. inhibition, % at 10 µM. purified PvdQ acylase, fluorescence plate reader. hit rate 0.063% among 340,000; in the data active means inhibition above about 30%, passing the limit was not always enough
PGC1a acetyl inh – lowers PGC1a acetylation signal in U2OS cells | AlphaScreen anti-acetyl-lysine; with virally co-expressed GCN5 acetyltransferase | inhibition, % at 15.6 µM | hit rate 0.17% among 350,000 | AID 651687;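 active means every replicate shows inhibition of at least 40%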
DENV2 CPE rescue – DENV2-induced cell death inhibition. DENV2-infected cells, cytopathic effect rescue, plate reader. CPE inhibition, % at 9.99 µM. hit rate 1.7% among 350,000. AID 651640; in the data active means CPE inhibition above about 20%, passing the limit was not always enough; tested in BHK-21 cells
miR-122 sensor – miR-122 inhibition in Huh7 cells; activation (reporter increase), % at 12.5 µM; hit rate 0.3% among 340,000; Huh7 miR-122 Renilla luciferase sensor, 48 h; neutral wells = 0, positive control = 100; AID 602342;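 active means mean replicate activation score at least 90 and every replicate individually at or above 90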;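 further: higher luciferase means less miR-122 activity so hits act as miR-122 inhibitors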
Each line names hits and unclear results; the compound was inactive in the other large screens; ! = not active in a repeat; [ ] = dose if it differs, or a comment.

CSc1nc2c(c(=O)[nH]1)CCCC2	Statin myotox sup 119 (no result: DENV2 CPE rescue)
CCCN1[C@@H]2c3ccc(-c4ccc(C(=O)N(C)C)cc4)c(=O)n3C[C@@H]2[C@@H](CO)[C@@H]1C(=O)NCC	none (no result: PvdQ acylase, PGC1a acetyl inh)
COCC(=O)Nc1ccc2c(c1)OC[C@@H](C)N(C(=O)C1CCCC1)C[C@@H](C)[C@@H](OC)CN(C)C2=O	none (no result: PvdQ acylase, DENV2 CPE rescue)
COC(=O)c1cc(C#N)c(Oc2ccc(OC)cc2)nc1C	none (no result: DENV2 CPE rescue)
C/C=C/c1ccc([C@H]2[C@H]3CN(C(=O)Nc4ccc(OC)cc4)CC(=O)N3[C@H]2CO)cc1	DENV2 CPE rescue inconclusive (no result: Statin myotox sup, PvdQ acylase, miR-122 sensor)
CCOc1ccc(N2C(=O)c3ccccc3NC2(C)CC)cc1 (stereo not given)	none
O=C(O)COc1ccc2c3c(c(=O)oc2c1)CCC3	Statin myotox sup 117 (no result: DENV2 CPE rescue)
O=C(C[C@@H]1CC[C@H](NC(=O)Cc2cccnc2)[C@@H](CO)O1)Nc1ccccc1	DENV2 CPE rescue 44 (no result: Statin myotox sup, PvdQ acylase, miR-122 sensor)
COC(=O)c1cc(S(=O)(=O)NCCc2ccccc2)c[nH]1	Statin myotox sup 120
CC1CC(=O)C(C(C2=C(O)CC(C)CC2=O)c2ccccc2)=C(O)C1 (stereo not given)	Statin myotox sup 101
COC(=O)c1ccc(OC(=O)c2ccco2)cc1	PvdQ acylase 81 (no result: DENV2 CPE rescue)
CCN(C(=O)CN1CCN(c2ccccc2F)CC1)c1c(N)n(Cc2ccccc2)c(=O)[nH]c1=O	none (no result: Statin myotox sup, miR-122 sensor)
COc1ccc(S(=O)(=O)Nc2ccc3c(c2)C(=O)N([C@H](C)CO)C[C@H](C)[C@@H](CN(C)C(=O)C2CCCCC2)OCCCC[C@H](C)O3)cc1	none (no result: Statin myotox sup, PvdQ acylase)
C[C@@H]1CCCCO[C@H](CN(C)Cc2ccncc2)[C@@H](C)CN([C@H](C)CO)C(=O)c2cc(NC(=O)CCCCCC(=O)Nc3ccccc3N)ccc2O1	none (no result: Statin myotox sup, PvdQ acylase, miR-122 sensor)
O=C(C[C@H]1C[C@H]2c3cc(NC(=O)NC4CCCCC4)ccc3O[C@H]2[C@H](CO)O1)NCC(F)(F)F	DENV2 CPE rescue 49 (no result: PvdQ acylase)
CCC1(C)Nc2ccccc2C(=O)N1O (stereo not given)	Statin myotox sup 117.8 (no result: DENV2 CPE rescue)
COc1ccccc1-n1cnc2cc(NCc3ccco3)ccc21	Statin myotox sup 73.3 (no result: DENV2 CPE rescue)
CC(C)NC(=O)N(C)C[C@H]1Oc2c(NC(=O)C3CC3)cccc2C(=O)N([C@H](C)CO)C[C@H]1C	DENV2 CPE rescue 42 (no result: PvdQ acylase)
O=C1O/C(=C/C(=O)N2CCOCC2)c2ccccc21	Statin myotox sup 74 (no result: DENV2 CPE rescue)
CC(=O)c1ccc(OC2(C)CCN(Cc3ccc(C)cc3)C2)cc1 (stereo not given)	none (no result: PvdQ acylase)
O=C(C[C@@H]1C[C@H]2c3cc(NC(=O)C4CCOCC4)ccc3O[C@H]2[C@H](CO)O1)NCc1ccc(Cl)cc1	none (no result: PvdQ acylase)
O=S(=O)(c1cccs1)N1CCCCN2[C@H](CO)[C@H](c3ccc(Br)cc3)[C@H]2C1	DENV2 CPE rescue 38 (no result: PvdQ acylase)
COCC(=O)Nc1ccc2c(c1)C(=O)N(C)C[C@H](OC)[C@@H](C)CN(C(=O)c1ccccn1)[C@@H](C)CO2	none (no result: PvdQ acylase, miR-122 sensor)
C[C@@H]1CCCCO[C@@H](CN(C)Cc2ccc(C(=O)Nc3ccccc3N)cc2)[C@@H](C)CN([C@H](C)CO)C(=O)c2cc(NC(=O)Nc3ccc(C(F)(F)F)cc3)ccc2O1	none (no result: Statin myotox sup, PvdQ acylase, miR-122 sensor)
COc1ccc(CN(C)C[C@H]2Oc3c(NS(=O)(=O)c4ccc(F)cc4)cccc3C(=O)N([C@@H](C)CO)C[C@@H]2C)cc1	DENV2 CPE rescue inconclusive (no result: PvdQ acylase)
CCNC(=O)C[C@H]1CC[C@H]2[C@@H](COC[C@@H](O)CN2Cc2ccc(Cl)c(Cl)c2)O1	DENV2 CPE rescue 104.9 (no result: PvdQ acylase)
Fc1ccc(C[n+]2csc3ccccc32)cc1	Statin myotox sup 74
C[C@H]1CN([C@@H](C)CO)C(=O)c2cccc(NS(=O)(=O)c3cccs3)c2O[C@@H]1CN(C)Cc1ccc(C(F)(F)F)cc1	miR-122 sensor 118.9[16.7 µM] (no result: PvdQ acylase)
O=C(CC(F)(F)F)N1C[C@@H]2[C@H](c3ccccc31)[C@H](CO)N2C(=O)c1ccncc1	none (no result: PvdQ acylase)
O=C(NCCNC(=O)c1cc(F)cc(F)c1)c1cc(F)cc(F)c1	DENV2 CPE rescue 30 (no result: miR-122 sensor)

Screening results from PubChem BioAssay.
